Source: PubChem BioAssay (NCATS)
Several values for one entry are separate records, joined by “and”; a condition that tells them apart may be missing. Identical values can stand only once. Results filed as inconclusive are left out. Activity calls are given as the source filed them. Calls come from the whole dose curve.

Assay: Primary qHTS to identify inhibitors of SARS-CoV-2 cell entry (AID 1645846); note: nearly all actives have a fitted effect of over 45% in size
Settings: SARS-CoV-2 pseudovirus cell entry assay, luminescence; activity change, negative = inhibition: at 57.1 µM (top of the series) unless noted; series mostly up to 57.1 µM
Summary of the method: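 Using luciferase-reporting pseudoviruses carrying Wuhan-Hu-1 spike, the screen tracks entry into stably ACE2-expressing cells over 48 hr. Activity is expressed relative to spike particles versus particles lacking any fusion protein.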
Potency is the fitted concentration of half-maximal effect.

| SMILES | activity change, negative = inhibition | Potency |
| --- | --- | --- |
| COc1cc2c(cc1OC)C(=O)C(CC1CCN(Cc3ccccc3)CC1)C2 (configuration not stated) | -29.7% | – |
| CC1(C)NC(=O)N(c2ccc([N+](=O)[O-])c(C(F)(F)F)c2)C1=O | -23.9% | – |
| COc1ccc([C@@H]2Sc3ccccc3N(CCN(C)C)C(=O)[C@@H]2OC(C)=O)cc1 | -17.1% and -9.97% | – |
| CC(C)Nc1cccnc1N1CCN(C(=O)c2cc3cc(NS(C)(=O)=O)ccc3[nH]2)CC1 | – | inactive |
| COC(=O)[C@H]1[C@H]2C[C@@H]3c4[nH]c5cc(OC)ccc5c4CCN3C[C@H]2C[C@@H](OC(=O)c2cc(OC)c(OC)c(OC)c2)[C@@H]1OC | -18.9% | – |
| O=C1c2c(O)ccc(O)c2C(=O)c2c(NCCNCCO)ccc(NCCNCCO)c21 | -94.5% and -97.6% | – |
| NC1[C@H]2CN(c3nc4c(cc3F)c(=O)c(C(=O)O)cn4-c3ccc(F)cc3F)C[C@@H]12 (some centres not stated) | – | inactive |
| CC[C@@]1(c2ccccc2)NC(=O)N(C)C1=O | -24.8% | – |
| CN1C(=O)CC(C)(c2ccccc2)C1=O (configuration not stated) | -13.4% | – |
| COc1ccc(Cl)cc1C(=O)NCCc1ccc(S(=O)(=O)NC(=O)NC2CCCCC2)cc1 | 4.27% | – |
| O=C1NC(c2ccccc2)(c2ccccc2)C(=O)N1COP(=O)(O)O | -4.89% | – |
| C[C@@H](O)[C@H]1C(=O)N2C(C(=O)O)=C(S[C@@H]3CN[C@H](CNS(N)(=O)=O)C3)[C@H](C)[C@H]12 | -25.7% | – |
| Nc1nc(F)nc2c1ncn2[C@@H]1O[C@H](CO)[C@@H](O)[C@@H]1O | 3.89% and -17.8% | – |
| CN(C)c1ccc(O)c2c1C[C@H]1C[C@H]3[C@H](N(C)C)C(=O)C(C(N)=O)=C(O)[C@@]3(O)C(=O)C1=C2O | -8.61% | – |
| COc1cc(NC(C)CCCN)c2ncccc2c1 (configuration not stated) | 2.06% | – |
| COC(=O)Nc1nc2ccc(C(=O)c3ccccc3)cc2[nH]1 | -67.2% and -34.4% | – |
| CNCCc1ccccn1 | – | inactive |
| O=C(NCCN1CCOCC1)c1ccc(Cl)cc1 | – | inactive |
| CN(C)CCC=C1c2ccccc2CCc2ccccc21 | – | 20 µM (active) |

| SMILES | activity change, negative = inhibition | Potency |
| --- | --- | --- |
| CN1C(CCl)Nc2cc(Cl)c(S(N)(=O)=O)cc2S1(=O)=O (configuration not stated) | – | inactive |
| COC(=O)CCc1ccc(OCC(O)CNC(C)C)cc1 (configuration not stated) | -35% | – |
| CCCCc1nc(Cl)c(CO)n1Cc1ccc(-c2ccccc2-c2nn[nH]n2)cc1 | – | inactive |
| COc1ccc2nc(S(=O)Cc3ncc(C)c(OC)c3C)[nH]c2c1 (configuration not stated) | -4.15% | – |
| NC(=O)C(c1ccccc1)(c1ccccc1)[C@@H]1CCN(CCc2ccc3c(c2)CCO3)C1 | -1.98% | – |
| CC(C)Oc1ccc2c(=O)c(-c3ccccc3)coc2c1 | – | inactive |
| O=C(OC1C[C@H]2CC[C@@H](C1)[N+]21CCCC1)C(O)(c1ccccc1)c1ccccc1 (some centres not stated) | -4.34% | – |
| CO/N=C1\CN(c2nc3c(cc2F)c(=O)c(C(=O)O)cn3C2CC2)CC1CN (configuration not stated) | -12.6% | – |
| Nc1nc2c(ncn2COCCO)c(=O)[nH]1 | – | inactive |
| C[C@@H](NCCCc1cccc(C(F)(F)F)c1)c1cccc2ccccc12 | – | 20 µM (active) |
| Cc1cccc(Nc2ccccc2C(=O)O)c1C | – | inactive |
| COc1cc2c(cc1OC)[C@@H]1CC(=O)[C@@H](CC(C)C)CN1CC2 | – | inactive |
| CC(=O)OCC(CCn1cnc2cnc(N)nc21)COC(C)=O | -14.3% and -5.75% | – |
| COc1cc2c(c(OC)c1OC)-c1ccc(OC)c(=O)cc1[C@@H](NC(C)=O)CC2 | -76.4% | – |
| O=C(O)CCNC(=O)c1ccc(N=Nc2ccc(O)c(C(=O)O)c2)cc1 | – | inactive |
| CN(C)c1cc(NC(=O)CNC(C)(C)C)c(O)c2c1C[C@@H]1C[C@H]3[C@H](N(C)C)C(=O)C(C(N)=O)=C(O)[C@@]3(O)C(=O)C1=C2O | -25.4% | – |
| CC(C)(C)NC(=O)[C@H]1CC[C@H]2[C@@H]3CC[C@H]4NC(=O)C=C[C@]4(C)[C@H]3CC[C@]12C | – | inactive |
| Cc1cn[nH]c1 | 4.3% | – |
